Results as given in PubChem BioAssay AID588726 (The Scripps Research Institute Molecular Screening Center, 2011).
Among all 360,000 compounds or so, about 8,200 (2.3%) were called active. For the sample, actives were picked, then their nearest neighbours and some compounds at random. Values without a mark were called inactive. Cut-off read from the data, not from the text of the source: active = inhibition above about 27%; inactive = the rest.

molecular target: Fructose-bisphosphate aldolase (Mycobacterium tuberculosis (strain ATCC 25618 / H37Rv)) (UniProt P9WQA3); test: M. tuberculosis aldolase activity blockers – biochemical, fluorescence, strain H37Rv, primary screen (AID 588726);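 note: 0% = vehicle and 100% = reference inhibitor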; details: purified M. tuberculosis FBA, fluorescence read-out, at 1 µM, active compounds read high
Sequence (P9WQA3 whole entry, looked up): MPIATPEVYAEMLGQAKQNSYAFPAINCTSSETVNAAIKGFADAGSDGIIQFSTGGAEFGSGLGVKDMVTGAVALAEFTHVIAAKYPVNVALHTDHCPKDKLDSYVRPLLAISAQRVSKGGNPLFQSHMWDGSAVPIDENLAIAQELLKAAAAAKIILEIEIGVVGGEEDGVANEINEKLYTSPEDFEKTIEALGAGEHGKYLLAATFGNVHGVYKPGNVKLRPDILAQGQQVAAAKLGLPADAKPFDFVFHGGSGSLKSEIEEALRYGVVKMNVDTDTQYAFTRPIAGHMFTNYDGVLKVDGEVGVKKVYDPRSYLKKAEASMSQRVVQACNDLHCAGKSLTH

Structure (SMILES) | inhibition
COC[C@@H]1NS(=O)(=O)c2ccc(Br)cc2O[C@H]1c1ccccc1 | -2.58%
COc1ccc(C(F)(F)F)cc1N/C=C\c1nnnn1-c1ccc(C)cc1 | 1.79%
Cc1cccc(NC(=O)COc2ccc(Br)cc2C)n1 | 2.29%
CCCN(C(=O)CSc1nnc(N)s1)c1c(N)n(Cc2ccccc2)c(=O)[nH]c1=O | 48.3% (active)
Cc1c(CCC(=O)N[C@@H](CC(C)C)C(=O)O)c(=O)oc2c(C)c3oc4c(c3cc12)CCCC4 | 13.8%
COC(=O)c1c(C)oc2ccc(N(C(=O)Oc3ccccc3)S(=O)(=O)c3ccccc3)cc12 | -6.44%
COCCNc1cc(-c2ccccc2)nc2cc(-c3cccc(F)c3)nn12 | 50.2% (active)
COc1ccc(N2CC(C(=O)NCCS(=O)(=O)N3CCN(c4ccccc4)CC3)CC2=O)cc1 (configuration not stated) | -1.82%
COc1ccc2oc(C(=O)NCc3ccco3)c(C)c2c1 | 25.3%
Cc1ccccc1C(=O)NCCN=C1NS(=O)(=O)c2ccccc21 | 0.52%
COc1cc(/C=C/C2=CC(C)(C)NC(=S)N2)cc(OC)c1OC | -5.13%
O=C(Nc1ncc2c(n1)-c1ccccc1OC2)c1ccc(Cl)cc1 | 97.1% (active)
C#Cc1ccc(NC(=O)C2(C)CCN2C(=O)Cc2ccc(-c3ccccc3)cc2)cc1 (configuration not stated) | -1.12%
COc1ccc2nc(N3CCN(C(=O)c4ccc([N+](=O)[O-])o4)CC3)sc2c1 | -2.42%
CC(C)(C)n1nnc(CCc2nnn(C(C)(C)C)n2)n1 | 2.81%
COc1ccc2c(CC(=O)OCC(=O)NC(N)=O)coc2c1 | 2.04%
CCN(CC)c1ccc(C(=O)c2cnc(/N=C/N(C)C)s2)cc1 | -0.9%
O=S(=O)(c1cccc(C(F)(F)F)c1)N1c2ccccc2-n2cccc2C1c1cccnc1 (configuration not stated) | -0.16%
CC(CN1CCOCC1)c1ccccc1 (configuration not stated) | -0.87%
Cc1ccc(SCC(=O)NNC(=O)c2ccc(S(C)(=O)=O)cc2)cc1 | 0.63%
CCOc1ccc(NC(=O)c2ccc(NC(=O)C3CCCO3)cc2)cc1 (configuration not stated) | 0.48%
COC(=O)N1CN(C(=O)OC)CN(C(=O)OC)C1 | 0.37%
CCOC(=O)N1CCN(C(=O)c2n[nH]c(=O)c3ccccc23)CC1 | -0.89%

Structure (SMILES) | inhibition
S=C(NC1CCCCC1)NN1CCOCC1 | -5.42%
Cc1ccc(-c2nc(COC(=O)c3c(C)noc3C)cs2)cc1 | 1.63%
CC(=O)N(CN1C(=O)C2C3C=CC(C3)C2C1=O)c1cccc(Cl)c1 (configuration not stated) | -0.27%
Cc1cc2oc3ccc(NCCC4CCCN4C)cc3c(=O)c2cc1C (configuration not stated) | -0.55%
CC(=O)Nc1ccc(S(=O)(=O)NCC(=O)OCc2cc(=O)oc3ccc4ccccc4c23)cc1 | 124% (active)
CCc1nn(CCCC(=O)NCc2ccc(C)cc2)c(=O)c2cc3occc3n12 | -0.41%
CC(=O)Nc1ccc(S(=O)(=O)N2CCC(C(=O)N[C@@H](Cc3ccccc3)C(=O)O)CC2)cc1 | 7.63%
C[C@H](O)[C@@H]1C(=O)N2CCc3ccc(N4CCOCC4)cc3[C@@H]2C[C@@H]1N(C)C(=O)C(C)(C)C | 7.29%
CC(=O)C1=C(C)NC(C)=C(C(C)=O)C1c1cn(-c2ccccc2)nc1-c1cccs1 | 0.45%
CCc1c(C)nc2cc(-c3cccs3)[nH]n2c1=O | 27.4% (active)
CC(C)(C)C(=O)Nc1cccc(-c2ccc[nH]2)n1 | 29.7% (active)
COc1cccc(CCNC(=O)COc2cccc3c2OC(C)(C)C3)c1 | -1.69%
CC1CCCCC1NC(=O)CN1CCC(O)(c2ccc3c(c2)OCO3)CC1 (configuration not stated) | -4.2%
O=C(Nc1nnc(C2CC2)s1)c1ccccn1 | 2.11%
CN1C(C(=O)NCC2CC2)CC2Cn3c(nc4ccccc43)C21 (configuration not stated) | -0.07%
OC[C@@H]1CN(Cc2cccs2)C[C@H](n2cnc3c(Nc4ccccc4)ncnc32)O1 | 44.8% (active)
O=C(Nc1cccc2ccccc12)N1CCC2(CC1)OCCO2 | 44.6% (active)
O=C(O)c1n[nH]nc1-c1ccccc1 | 113% (active)
CCCCC(=O)NNC(=S)NC(=O)C(c1ccccc1)c1ccccc1 | 6.76%
CC(C)C(=O)Nc1ccc2c3c(cccc13)CC2 | -0.4%
O=C(Cc1cccs1)N(CC1CCCO1)C1(C(=O)NC2CCCCC2)CCCCC1 (configuration not stated) | -1.48%
O=C(Nc1ccc2c(c1)OCCO2)C1CCCC1 | -2.43%
O=C1C2C3C=CC(C3)C2C(=O)N1c1ncc([N+](=O)[O-])s1 (configuration not stated) | 0.42%

Structure (SMILES) | inhibition
O=C(NCc1ccccc1)c1onc(CSc2nc3ccccc3[nH]2)c1C(=O)NCc1ccccc1 | 27.9% (active)
CN1c2ccc(C=O)c3c(C=O)ccc(c23)N(C)C1(C)C | 62.1% (active)
Cc1csc(/N=C/N(C)C)c1C#N | -1.13%
CC[C@@H]1Cc2cc(O)ccc2C2=C1c1ccc(O)cc1C[C@H]2CC | 89.3% (active)
COc1ccc(-c2c(-c3cc(OC)cc(OC)c3)n(C)c3ccc(-c4ccn[nH]4)cc23)cc1 | 41.1% (active)
N#Cc1ccc(N2Cc3ccccc3/C2=N/C(=O)Nc2ccc(Cl)cc2)cc1 | -0.15%
CCOC(=O)CSc1nc2c(c(=O)n(Cc3ccccc3Cl)c(=O)n2C)n1C | 88% (active)
CC(C)N(Cc1nnc(-c2ccccc2Br)o1)C(=O)c1cc(Cl)nc2ccccc12 | 2.07%
CCOC(=O)c1cc(C)nc(S(C)(=O)=O)c1C#N | 3.95%
O=C1NC(c2ccccc2)Oc2ccccc21 (configuration not stated) | 6.04%
CN(C)C(=O)c1cccn(Cc2cccc(C(F)(F)F)c2)c1=O | 0.45%
O=C(COc1ccc(-c2ccccc2)cc1)NN=C1CCCC1 | 4.25%
c1ccc(CSc2ncnc3c2sc2nc(N4CCOCC4)c4c(c23)CCCC4)cc1 | 3.1%
CCC(C)(C)n1nnnc1CN1CCN(c2nc3ccc(C)cc3cc2C#N)CC1 | 3.89%
O=C(NNC(=O)c1ccco1)Nc1ccccc1 | -0.74%
O=C(Nc1ccc2nccnc2c1)c1ccco1 | 50.1% (active)
Clc1ccc2c(c1)C1=C(C(c3ccncc3)O2)C(c2ccc(Br)cc2)n2ncnc2N1 (configuration not stated) | 1.95%
Cc1ccc2cc(C#N)c(NCCNC(=S)NCCCN3CCOCC3)nc2c1 | 11.2%
COc1cccc(NC(=O)CN(C)C(C)C(=O)Nc2ccc(C#N)cc2)c1 (configuration not stated) | 1.24%
Cc1cc(C)c2c(n1)sc1c(=O)n(-c3ccccc3)c(=O)[nH]c12 | 38.8% (active)
CCn1ccnc1CN1CCCC(C(=O)c2ccc3c4c(cccc24)CC3)C1 (configuration not stated) | 8.92%
O=C(Cc1ccc(F)cc1)NC1CCCC1 | -0.93%
Cc1noc(C)c1S(=O)(=O)N(C)C[C@H]1Oc2c(NC(=O)Nc3ccc4c(c3)OCO4)cccc2C(=O)N([C@H](C)CO)C[C@@H]1C | -0.42%

Structure (SMILES) | inhibition
Cc1cc(C)cc(NC(=O)CSCc2cnn(-c3ccccc3)c2-n2cccc2)c1 | -1.78%
O=C(Nc1ccc(F)c([N+](=O)[O-])c1)C1CC(=O)N(Cc2ccccc2)C1 (configuration not stated) | -0.61%
Cc1ccc(S(=O)(=O)NCC(=O)OCC(=O)N2CCc3ccccc32)cc1 | 0.04%
CCOC(=O)N1CCN(CC(=O)Nc2ccc(F)cc2)CC1 | -0.85%
CCCCN(C)CCC(=O)Nc1ccc(Cl)cc1 | 0.51%
CC(C)c1ccc(N(C(=O)c2ccco2)C(C(=O)NC2CCCC2)c2cccnc2)cc1 (configuration not stated) | -3.97%
CCCN(CC(=O)Nc1ccccc1C)C(=O)c1ccc(OCC(=O)N2CCOCC2)c(OCC)c1 | -1.46%
CCOc1ccccc1C1C(C(=O)OC)=CN(C)C=C1C(=O)OC | 180% (active)
COc1ccc(S(=O)(=O)N(C)C[C@H]2Oc3c(NC(=O)Nc4ccc5c(c4)OCO5)cccc3C(=O)N([C@H](C)CO)C[C@@H]2C)cc1 | 112% (active)
COc1ccc(C2CC(=O)NC(=O)C2)cc1 | 0.31%
C=CCn1cc(-c2cccc(C(F)(F)F)c2)cc(C#N)c1=O | 47.4% (active)
C[C@@H]1CN([C@H](C)CO)S(=O)(=O)c2ccc(C#CC3CCCCC3)cc2O[C@H]1CN(C)C(=O)Cc1ccncc1 | -2.18%
O=C(CSc1ncnc2c1oc1ccccc12)NC1CCCC1 | -1.09%
CC(Sc1sc(=S)sc1SC(C)C(=O)O)C(=O)O (configuration not stated) | -1.78%
COCc1c(C(=O)OCC(=O)Nc2ccc(OC(F)F)cc2)oc2ccccc12 | 1.74%
CC1(C)C(=O)C2(CCCCC2)C(=O)OC1c1cccs1 (configuration not stated) | -0.98%
CSc1ccc(CN2CCC2(C)C(=O)NCc2ccccc2Br)cc1 (configuration not stated) | -0.17%
CC(=O)N1CCC(C(=O)Nc2nc(-c3ccccc3)ns2)CC1 | -0.01%
CC1CCN(CC(=O)Nc2nccs2)CC1 | -1.23%
CC1CN(/C=C/C(=O)C(F)(F)F)CC(C)O1 (configuration not stated) | -2.87%
CCOC1CS(=O)(=O)CC1OCC (configuration not stated) | -0.21%
COc1cc(C2OC(c3cc(OC)c(OC)c(OC)c3)C(C)C2C)cc(OC)c1OC (configuration not stated) | -1.3%
CCc1cc(=O)oc2c(C)c(OCC(=O)N3CC[C@@]4(O)CCCC[C@H]4C3)ccc12 | 36.8% (active)
